# Screening results as filed in PubChem BioAssay.
# The entries come from a sample that favours hits as a whole.
# FH mod = Identification of activators of human fumarate hydratase by quantitative high-throughput screening; Fumarate hydratase, mitochondrial (Homo sapiens), P07954; FH coupled MDH/diaphorase resazurin fluorescence, 15 min; Potency, µM (highest dose often 79.9 µM), for inactives: at the top dose activity change, negative = inhibition, hits mostly inhibitors; hit rate 0.22% among 54,000; AID 1347055, 2019; further: on the % scale 0 is the no-effect control and ±100 the full control effect; the screen sought activators but most active calls are inhibition curves; nearly all actives have a fitted effect of over 45% in size
# p53null 32C kill = p53 null cell cytotoxicity, permissive temperature; Potency, µM (highest dose often 46.1 µM), inactives show at the top dose activity change, negative = cytotoxicity, most hits filed as cytotoxic; H1299-neo p53 null cells, ATP luminescence, 24 h, 32C; hit rate 0.62% among 55,000; AID 903;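 further: 0% = DMSO only and -100% = full killing by 100 µM tamoxifen; nearly all actives have a fitted effect of over 55% in size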
#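 Overnight 37C seeding (600 cells/well) of H1299-neo preceded a 24 hr, 32C exposure to compounds up to 46 uM. ATP levels, read by luminescence after 20 min at RT, indicated surviving cells.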
# GALC G270D act = galactocerebrosidase G270D activity enhancement, cell-based; P54803; 145M-Twi-hGALC-G270D cells (Twitcher mouse brain line with human GALC G270D), HMU-beta-Gal fluorescence, 48 h; Potency, µM (titrated, usually from 57.5 µM), most hits filed as activators; hit rate 0.1% among 45,000; AID 1159614; further: 0% is about no effect; nearly all actives have a fitted effect of over 65% in size
#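 Brain-derived Twitcher mouse 145M-Twi cells stably expressing human GALC-G270D or wild-type GALC, treated live, then residual GALC activity read by fluorescence of HMU-b-Gal substrate (0.1 mM final) in citrate-phosphate buffer pH 5.2 with sodium taurocholate. Signal increase indicates enhancement.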
# p53null 39C tox = selectivity test: cytotoxicity in p53 null cells, nonpermissive temperature | H1299 p53-null (neo) cells, 39C, ATPlite viability, 24 h | Potency, µM (series often up to 46.1 µM), for inactives: at the top dose activity, negative = cell killing, usual class: cytotoxic | hit rate 0.97% among 55,000;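 further: 0% = DMSO only and -100% = full killing by 100 µM tamoxifen; nearly all actives have a fitted effect of over 50% in size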
#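 ATP-luminescence viability readout (ATPlite, 20 min RT) after 24 hr compound treatment at 39C of H1299-neo or H1299-p53A138V cells; titration up to 46 uM; normalized to DMSO and 100 uM tamoxifen; Hill-fit AC50.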
# NTMT1 inh = blocks human N-terminal methyltransferase 1 activity; Potency, µM (highest dose often 114 µM), for inactives: at the highest dose activity change, negative = inhibition, hits mostly inhibitors; hit rate 2.5% among 59,000; Q9BV86; NTMT1 MTase-Glo SAH luminescence, purified enzyme;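 further: plate controls were DMSO vehicle for no effect and no enzyme for full effect; nearly all actives have a fitted effect of over 65% in size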
# Target sequence (Q9BV86 whole entry, looked up): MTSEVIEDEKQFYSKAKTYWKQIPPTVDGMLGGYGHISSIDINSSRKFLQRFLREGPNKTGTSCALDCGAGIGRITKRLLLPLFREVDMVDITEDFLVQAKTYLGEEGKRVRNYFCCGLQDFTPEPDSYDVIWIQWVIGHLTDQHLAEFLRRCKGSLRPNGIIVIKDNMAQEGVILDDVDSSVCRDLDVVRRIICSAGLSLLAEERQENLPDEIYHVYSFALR
# Starred values were filed as active, the others as inactive; i = inactive; u = inconclusive; x = no result given; ! = not confirmed by another sample; [ ] = dose if it differs, or a comment. The call rests on the fitted dose curve; in most records, active means well fitted curve in the direction sought with a large enough effect; inconclusive means small, poorly fitted or top-dose-only effect, or another doubt; inactive means no such curve, though single readings can be large; an effect the other way counts as inactive or inconclusive. Potency means the concentration at half of the fitted maximal effect.
SMILES,FH mod,p53null 32C kill,GALC G270D act,p53null 39C tox,NTMT1 inh
COC(=O)NCC(c1cccnc1)N1CCN(c2ccc(F)cc2)CC1 (configuration not stated),-2%,u,i,25µM*,-2%
Cc1cccc(OCCCSc2nc(-c3ccc(C(C)(C)C)cc3)nc3cc(=O)[nH]n23)c1C,u,43%,i,13µM*,u
COc1cccc(/C=C/c2nc(C#N)c(N3CCCCCC3)o2)c1,-21%,-8%,u,-6%,-6%
CC(C)(C)c1ccc(O)c(O)c1,40µM*,x,i,x,4.5µM*
COC(=O)C1=CO[C@@H](O[C@@H]2O[C@H](CO[C@@H]3O[C@H](COC(=O)/C=C/c4cc(OC)c(O)c(OC)c4)[C@@H](O)[C@H](O)[C@H]3O)[C@@H](O)[C@H](O)[C@H]2O)[C@@H]2C(CO)=CC[C@H]12,1%[20.6 µM],x,x,x,7%[12.6 µM]
COc1cc(O)c(C(CC(=O)N2CCCCCC2)c2ccc3c(c2)OCO3)c(OC)c1 (configuration not stated),x,x,x,x,17%[228 µM]
CCOC(=O)c1nn(-c2ccc(OC)cc2)c(=O)c2c(N)scc12,x,x,x,x,13µM*
O=C(CNC(=O)C1CCCCCC1)OC(C(=O)Nc1cc(C(F)(F)F)ccc1Cl)c1ccccc1 (configuration not stated),x,x,x,x,9%
Cc1ccc(OCCn2c(CCNC(=O)CCc3ccc(N)cc3)nc3ccccc32)cc1,x,x,x,x,-1%[57.5 µM]
COc1cccc(-c2cc(F)ccc2C2Cc3nc(N)nc(C)c3C(=O)N2)n1 (configuration not stated),11%,x,x,x,3%[57.5 µM]
Cc1ccccc1NS(=O)(=O)c1ccc2[nH]cc(C(=O)NC(C)c3ccccc3)c(=O)c2c1 (configuration not stated),40µM*,10%,i,16%,-15%
COc1ccc(C(=O)Nc2nnc(C)s2)cc1,-4%,10µM*,i,u,-6%
Oc1ccccc1,-7%[53.3 µM],x,i,x,-14%[57.5 µM]
O=C(Nc1ccccc1C(F)(F)F)c1noc2c1CCCCC2,x,10µM*,x,5µM*,x
CCc1ccc(C(=O)NC(=S)Nc2ccc3c(c2)OCCO3)cc1,x,-23%,x,x,x
CCOC(=O)c1cnc2ccc(-c3cncc(NS(=O)(=O)c4ccccc4)c3)cn12,23%,x,x,x,28µM*
C=C1CC2C(C)(CCC(=O)O)C(C(C)(C)O)CCC2(C)C2(C(=O)OC)C(=O)C(C)(O)C(=O)C12C (configuration not stated),6%[53.3 µM],x,x,x,10%[29.8 µM]
c1cc(NC2CCNCC2)nc(-c2cnc3ccccn23)c1,u,x,x,x,45µM*
COc1cc(=C2C=c3ccccc3=N2)[nH]/c1=C/c1[nH]c(C)cc1C,x,x,x,x,40µM*
O=C(Nc1noc2ccccc12)c1c(F)cccc1F,-7%,u,i,10µM*,u
C=C1CCC2C(C)(C)CCCC2(C)C1CC/C(C)=C\CO (configuration not stated),-27%,x,x,x,13%[57.5 µM]
CCC(NC(=O)CC(NC(=O)C(CO)NC(=O)C(CC)NC(=O)c1ccc[nH]1)c1ccccc1)C(=O)O (configuration not stated),6%[20.6 µM],x,x,x,16%[12.6 µM]
CCn1cc2nc(SCC(=O)Nc3ccc(C)cc3C)n(Cc3ccc(C)cc3)c(=O)c2n1,-43%,-7%,i,u,89µM*
CCc1ccccc1N1CC(c2nc3ccccc3n2CCOc2ccc(Cl)c(C)c2)CC1=O (configuration not stated),u,39%,i,18µM*,4%
O=C(NO)c1ccc(CC(=O)N(CCO)c2ccccc2)cc1,5%,x,x,x,10%[4.22 µM]
COc1ccc(/C=C/c2nc(C#N)c(N3CCCCC3)o2)cc1OC,-31%,-1%,28µM*,-11%,u
Nc1cc(C(F)(F)F)ccc1S,-19%[53.3 µM],x,i,x,8.9µM*
CCn1c2ccccc2c2cc(Nc3ccnc(NCCCN4CCOCC4)n3)ccc21,-5%,x,x,x,u
